Reference: PubChem BioAssay (NCATS)
A number with no mark means an inactive call. Records with an inconclusive call do not appear. A call without a number means that no potency is given here. Calls of active or inactive are those of the source. The call rests on the fitted dose curve; in most records, active means well fitted curve in the direction sought with a large enough effect; inconclusive means small, poorly fitted or top-dose-only effect, or another doubt; inactive means no such curve, though single readings can be large; an effect the other way counts as inactive or inconclusive.

Key:
[1] = target: Glutathione peroxidase 1 (Homo sapiens) (UniProt P07203); experiment: Primary qHTS Assay for Inhibitors of Recombinant Selenoprotein Glutathione Peroxidase 1 (GPX1) (AID 1845191); further: nearly all actives have a fitted effect of over 65% in size
How it was run: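 10 nM GPX1 + cpd, 30 min RT; start w/ 1 mM GSH, 0.5 mM cumene hydroperoxide, 0.5 mM NADPH, 100 nM GR, 0.01% BSA; buffer 50 mM Tris-HCl pH 7.5, 2 mM EDTA, 150 mM NaCl; Fl 340/450, 0 & 15 min.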

[2] = target: Phospholipid hydroperoxide glutathione peroxidase GPX4 (Homo sapiens) (UniProt P36969); experiment: Primary qHTS Assay for Inhibitors of Recombinant Selenoprotein Glutathione Peroxidase 4 (GPX4) (AID 1845192); further: nearly all actives have a fitted effect of over 65% in size; on activity change, negative = inhibition: series mostly up to about 50 µM
How it was run: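 NADPH consumption, followed by fluorescence at 340/450 nm between 0 and 15 min, reports GPX4 activity via coupled glutathione reductase (100 nM). Enzyme 200 nM was pre-exposed to compound 30 min; 0.5 mM cumene hydroperoxide and 1 mM GSH served as substrates.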

[3] = target: Luciferin 4-monooxygenase (Photinus pyralis) (UniProt P08659); experiment: Primary firefly luciferase (FLuc) qHTS assay for identification of artifact compounds. (AID 1845220); further: nearly all actives have a fitted effect of over 60% in size; on activity change, negative = inhibition: series mostly up to about 54 µM
How it was run: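 FLuc 10 nM; luciferin 10 uM; ATP 10 uM; Tris-acetate pH 7.6, Mg-acetate 10 mM; 15 min RT preincubation; 5 min reaction; luminescence.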

[4] = Primary fluorescence-based thiol-reactive (MSTI) qHTS assay for identification of artifact compounds. (AID 1845221);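 further: series mostly up to about 54 µM; thiol-reactive compounds lower the probe fluorescence signal; nearly all actives have a fitted effect of over 65% in size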
How it was run: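 Thiol-reactive compounds detected by quenching of 4 uM MSTI fluorescence (525/598 nm) after 1 h room-temperature dark incubation in PBS pH 7.4, 2% DMSO. qHTS titration; percent inhibition Hill-fitted against Acetyl-MSTI/MSTI controls.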

[5] = test system: Nanoluciferase (engineered Oplophorus gracilirostris luciferase); experiment: Primary Nanoluciferase (NLuc) qHTS assay for identification of artifact compounds. (AID 1845222); further: potency means the concentration at half of the fitted maximal effect;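 on activity, negative = inhibition: NLuc secreted into diluted conditioned medium of S16 cells; series mostly up to about 54 µM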
How it was run: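 NLuc from S16 cell medium (1:55) plus test compounds, 15 min, room temperature. Luminescence after Nano-Glo (1:100) addition, 5 min.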

[6] = Primary redox qHTS assay for identification of artifact compounds. (AID 1845223)
How it was run: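 Amplex Red (25 uM) and HRP (250 mU/mL) in HBSS, with compounds for 15 min, then 250 uM DTT for 30 min, room temperature, dark. Fluorescence 525/598 nm read; normalized to DMSO and 10 uM DA3003; Hill fit.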

Sequence of Phospholipid hydroperoxide glutathione peroxidase GPX4 (Homo sapiens) (P36969 whole entry, looked up): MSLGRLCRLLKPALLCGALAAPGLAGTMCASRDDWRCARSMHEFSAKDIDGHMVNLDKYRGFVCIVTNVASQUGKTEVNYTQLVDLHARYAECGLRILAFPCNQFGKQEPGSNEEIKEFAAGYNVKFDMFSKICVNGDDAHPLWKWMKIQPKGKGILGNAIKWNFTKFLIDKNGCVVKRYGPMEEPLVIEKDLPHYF
Sequence of Glutathione peroxidase 1 (Homo sapiens) (P07203 whole entry, looked up): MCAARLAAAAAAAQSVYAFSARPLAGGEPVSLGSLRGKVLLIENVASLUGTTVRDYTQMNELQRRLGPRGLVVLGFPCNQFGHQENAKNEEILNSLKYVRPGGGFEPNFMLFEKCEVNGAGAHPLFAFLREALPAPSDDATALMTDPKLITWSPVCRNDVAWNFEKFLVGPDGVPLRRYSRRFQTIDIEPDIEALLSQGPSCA

Row | SMILES | Potency [1] | Potency [2] | Potency [3] | Potency [4] | Potency [5] | Potency [6] | activity change, negative = inhibition [3] | activity change, negative = thiol reactive [4] | activity, negative = inhibition [5] | redox activity (% of DA3003) [6]
1 | CC(C)=CCCC1(C)/C=C/C(OC(=O)C=C(C)C)C(C)(O)/C=C/C(=O)/C(CO)=C\C1 (centres undefined) | inactive | inactive | inactive | inactive | inactive | inactive |  |  |  | 
2 | C1=Cc2ccccc2C(=C2CCN(CCCCc3nn[nH]n3)CC2)c2ccccc21 | inactive | inactive | inactive | inactive | inactive | inactive |  |  |  | 
3 | CC(C)n1nc(C#Cc2ccccc2)c2c(N)ncnc21 | inactive | inactive | inactive | inactive | inactive | inactive |  |  |  | 
4 | Cc1ccccc1C(C(=O)NC1CCCCC1)N(C(=O)Cn1cnc2ccccc21)c1cccc(F)c1 (centres undefined) | inactive | inactive | inactive | inactive | inactive | inactive |  |  |  | 
5 | Fc1ccc(-c2nc(C3CCNCC3)sc2-c2ccnc(NC3CC3)n2)cc1 | inactive | inactive | inactive | inactive | inactive | inactive |  |  |  | 
6 | C=C(C=O)[C@]1(O)C[C@@]2(C)C(=CC1=O)C=C[C@H](OC(=O)/C=C/C=C/[C@H](C)CC)[C@@H]2C | inactive | inactive | inactive | inactive | inactive | inactive |  |  |  | 
7 | COc1ccc(Oc2c(Cl)cnn(-c3cc(C)cc(C)c3)c2=O)cc1 | inactive | inactive | inactive | inactive | inactive | inactive |  |  |  | 
8 | C=C1C(=O)O[C@@H]2[C@H]3C(C)=CC(=O)C3=C(C)[C@@H](OC(=O)/C(C)=C\C)[C@H](O)[C@@H]12 | inactive | inactive | inactive | inactive | 9.31 µM (active) | inactive |  |  |  | 
9 | CC(=O)C1=CCC2C3CC=C4CC(O)CC(O)C4(C)C3C(O)CC12C (centres undefined) | inactive | inactive | inactive | inactive | inactive | inactive |  |  |  | 
10 | Cc1ccnc(NC(=O)C(C)c2cccc(C(=O)c3ccccc3)c2)c1 (centres undefined) | inactive | inactive | inactive | inactive | inactive | inactive |  |  |  | 
11 | C/C=C(/C)C(=O)OC1C=C2C3C(C)C(C)C(OC(=O)C(C)C(C)O)CC3(C)CCC2(C)C2(C)CC(OC(C)=O)C3C(C)(C)C(O)C(=O)CC3(C)C12 (centres undefined) | inactive | inactive | inactive | inactive | inactive | inactive |  |  |  | 
12 | C/C=C/C=C/C=C/C(=O)O[C@@H]1C=C(CO)C(O)(C(=O)OC)[C@@]2(C)CCCC(C)(C)C12 (some centres undefined) | inactive | inactive | inactive | inactive | inactive | inactive |  |  |  | 
13 | O=C(NCCCn1ccnc1)c1cc(-c2ccco2)on1 | inactive | inactive | inactive | inactive | inactive | inactive |  |  |  | 
14 | Cc1cc(N2CCN(C(=O)Oc3ccc(-c4ccccc4)cn3)CC2)c2ccccc2n1 | inactive | inactive | inactive | inactive | inactive | inactive |  |  |  | 
15 | C=C1CC[C@@H](O)[C@]2(C)C[C@H]3OC(=O)C(=C)[C@H]3CC12 (some centres undefined) | inactive | inactive | inactive | inactive | inactive | inactive |  |  |  | 
16 | Cc1ccc(S(=O)(=O)NCc2ccc(C(=O)NCCN(Cc3ccccc3)C(C)C)cc2)cc1 | inactive | inactive | inactive | inactive | inactive | inactive |  |  |  | 
17 | N#Cc1ccc(O[C@@H]2c3ccccc3C[C@H]2N2CCC[C@@H](N)C2)c(Cl)c1 | inactive | inactive | inactive | inactive | inactive | inactive |  |  |  | 
18 | CC(=O)OC1C(OC(=O)c2ccccc2)C2C(=C(C)CCC2(C)C)C23CCC(C)(C2)C(=O)CC13 (centres undefined) | inactive | inactive | inactive | inactive | inactive | inactive |  |  |  | 
19 | CC(C)(CO)c1cc2cc(NC(=O)C3(c4ccc5c(c4)OC(F)(F)O5)CC3)c(F)cc2n1CC(O)CO (centres undefined) | inactive | inactive | inactive | inactive | inactive | inactive |  |  |  | 
20 | CC(O)(C(=O)C1CC1(CO)COC1OC(CO)C(O)C(O)C1O)C1C(O)CC2C3CC=C4CC(O)CC(O)C4(C)C3C(O)CC21C (centres undefined) | inactive | inactive | inactive | inactive | inactive | inactive |  |  |  | 
21 | CCNC(=O)N1CCCN(c2ccc(C(=O)NCCc3ccc(Cl)cc3Cl)cc2NC(=O)c2cccc(Cl)c2)CC1 | inactive | inactive | inactive | inactive | inactive | inactive |  |  |  | 
22 | C=C1CCN([C@H](C)[C@](O)(Cn2cncn2)c2ccc(F)cc2F)CC1 | inactive | inactive | inactive | inactive | inactive | inactive |  |  |  | 
23 | Cc1cc2sc(NC(=O)Cc3ccccc3)nc2cc1Cl | inactive | inactive | inactive | inactive | inactive | inactive |  |  |  | 
24 | COC1C(O)C(OC2CCC3(C)C(CCC45CCC6C7(COC(=O)C7)OC4(O)C6(C)CCC35)C2)OC(C)C1OC1OC(CO)C(OC2OC(CO)C(O)C(O)C2O)C(O)C1O (centres undefined) | inactive | inactive |  |  |  |  | 0.42% [at 11.6 µM] | 19.5% [at 11.5 µM] | 4.19% [at 11.6 µM] | 3.19% [at 11.5 µM]
